# In ChEMBL document CHEMBL3988442, “University of Dundee, Small-Polar-MMV Screening Library” (2021):
# Hit rate of the full screen: of about 69,000 compounds, about 950 (1.4%) showed an effect of 50% or more. Only a selection was taken, and strong results are over-represented in it overall.
# System: Mycobacterium tuberculosis
# Assay: Cornell M. t heat shock assay; also: in the data most compounds retested in dose-response had high values
# Format: functional, organism-based
# Parameters: dose or concentration left out as unconfirmed
row,Compound,Percent Effect [%]
1,Cc1ccc(N2CCO[C@H]3CN(Cc4nccs4)C[C@H]32)nn1.O=C(O)C(F)(F)F.O=C(O)C(F)(F)F,-20.26
2,COc1ncc(-c2cc(NCCN(C)C)nc3[nH]ccc23)c(OC)n1,-24.47
3,CN1CCC(CNC(=O)c2cccc(NC(N)=O)c2)c2ccccc21 (stereo not drawn),13.83
4,COCCN1CCCC1c1nccnc1Nc1nccs1 (stereo not drawn),-9.826
5,COC(=O)CCc1c(C)nc2cc(O)nn2c1C,-4.051
6,CN(Cc1ccccc1)C(=O)CS(=O)(=O)Cc1ccc(Cl)c(Cl)c1,47.42
7,CS(=O)(=O)N[C@H]1CN(C(=O)c2cscn2)[C@@H]2CCCO[C@H]12,-7.446
8,Cl.O=C(c1ccccc1)N1CCC2(CC1)CNc1c(F)cccc12,9.544
9,O=S(=O)(CCN1CCOC(Cn2cccn2)C1)c1ccccc1 (stereo not drawn),6.109
10,CN(CCO)Cc1cc(Cl)ccc1OCC(O)CN1CCCCCC1 (stereo not drawn),54.32
11,c1cnnc(N2CCCC2CNCc2nc3ccccc3o2)c1 (stereo not drawn),103.1
12,CCN(Cc1csc(C)n1)c1cccc(CO)c1,-22.94
13,Cc1noc(CS(=O)(=O)C(C)C(=O)N(C)c2ccccc2)n1 (stereo not drawn),6.585
14,O=C(O)C(F)(F)F.O=C(O)C(F)(F)F.O=C1CO[C@@H]2CN(CC3CCOCC3)C[C@H]2N1Cc1ccncc1,-5.107
15,OCc1csc(N2CCCC(COc3cccc(F)c3)C2)n1 (stereo not drawn),-18.57
16,Cc1ccc(N(CC(=O)N2CCCCC2)C(=O)C2CCCO2)cc1 (stereo not drawn),-0.08324
17,CCCc1cc(C(=O)NCCC2=CCCCC2)[nH]n1,8.132
18,Cc1cc2cc(C(=O)N3CC[C@H](O)[C@]4(CCCO4)C3)ccc2o1,-15.2
19,CC(C)NC(=O)CCC(=O)N1CCC(c2noc3cc(F)ccc23)CC1,74.12
20,O=C(NCCNc1ncccn1)Nc1cc(C(F)(F)F)c[nH]c1=O,-2.019
21,OC(CN1CCN(CC2CC2)CC1)c1ccc(Br)cc1 (stereo not drawn),6.961

row,Compound,Percent Effect [%]
1,COc1ccccc1N1CCC(CNCc2cccc(OC)c2OC)C1 (stereo not drawn),81.84
2,Cc1cnn(CC2CN(Cc3nc4ccccc4s3)CCO2)c1 (stereo not drawn),-2.009
3,CCn1ccc2ccnc(CC3CN(C(=O)Cn4ccnc4C)C3)c21.O=CO,-10.71
4,Cc1nnc2n1CCN(Cc1csc(-c3ccsc3)n1)C2,-0.9289
5,O=C(NCCCN1CCCCC1)c1ccc(-n2ccc3ccccc32)s1,102.3
6,COc1ccc(CN2C[C@H]3CN(c4ccsc4)C(=O)[C@H]3C2)cc1.O=C(O)C(F)(F)F,16.76
7,COCc1ccccc1CNc1nnc(C)c(C)c1C#N,28.24
8,CCN1C[C@@H]2CN(C(=O)c3cccn3C)C[C@@H]2C1=O,97.42
9,O=C(O)C(F)(F)F.O=C(c1ccco1)N1C[C@@H]2OCCN(c3ncccn3)[C@@H]2C1,-4.269
10,CN(C)[C@@H]1CCN(C(=O)c2ccccn2)[C@H]1Cc1cnn(C)c1,76.59
11,CCc1ccc(CN2CCc3ncnc(-c4cccnc4)c3CC2)o1.O=C(O)C(F)(F)F.O=C(O)C(F)(F)F,-16.65
12,Cc1noc(NC(=O)c2ccc(F)cc2)n1,105.9
13,CC(C)c1cc(NC(=O)CN2CCCC2Cn2cccn2)on1 (stereo not drawn),-10.53
14,CCn1cc2c(n1)C(COC)CN(C(=O)c1ccccn1)C2 (stereo not drawn),-31.72
15,Cc1cccc(CN2CCCC2c2cccc(Nc3nccs3)n2)c1 (stereo not drawn),104
16,O=C(NCc1cnc2n1CCN(CC1CC1)C2)C1CC1.O=C(O)C(F)(F)F,-32.01
17,Cc1noc([C@@H]2C[C@H](NC(=O)Nc3ccccc3)CN2C)n1,-29.39
18,CN1CCC(c2nnc3ccc(C(=O)NC4CCCC4)cn23)C1.O=C(O)C(F)(F)F (stereo not drawn),-23.72
19,CC(C)CCc1nc(CNCC2CCCN2c2cccnn2)cs1 (stereo not drawn),75.49
20,N#Cc1cccc(CN2CC[C@@H]3[C@@H]2CC(=O)N3CCN2CCCC2)c1.O=C(O)C(F)(F)F.O=C(O)C(F)(F)F,-3.152
21,CCc1noc(CNCC2CCCN2c2cccnn2)n1 (stereo not drawn),11.99

row,Compound,Percent Effect [%]
1,Cc1ccccc1C1CCN(CCn2cc(-c3nccs3)nn2)C1 (stereo not drawn),59.14
2,Cl.Cl.c1ccc(OC[C@@H]2CCC[C@@]23CNCCO3)nc1,-6.285
3,Cc1cnn(CCNCc2csc(-c3ccc(F)cc3)n2)c1,22.16
4,Cc1nc(C)n(CC2CCCN2Cc2cn3ccccc3n2)n1 (stereo not drawn),-6.655
5,CCCC(=O)N(CCCN1CCOCC1)c1nc2c(Cl)cccc2s1.Cl,25.9
6,O=C(c1ccco1)N1CCC(n2nc(-c3ccco3)ccc2=O)CC1,18.57
7,Cc1cccc(CN(Cc2ccccn2)S(=O)(=O)N(C)C)c1,-11.53
8,COc1cccc2sc(N3CCN(C(=O)c4cc(C)on4)CC3)nc12,101.6
9,O=C(NCc1cccs1)[C@H]1CO[C@H]2CCN(C3CCCC3)C[C@H]2C1.O=C(O)C(F)(F)F,16.16
10,c1cc(C2CCCN2CC2CC2)n[nH]1 (stereo not drawn),1.213
11,COc1cccc(CC(=O)N2CC[C@@H](OC)[C@@H]2Cc2cccnc2)c1.O=C(O)C(F)(F)F,11.27
12,Clc1ccc(C2(CNC3=NCCN3)CCCCC2)cc1.I,77.48
13,NC1(c2nc(-c3ccccc3)cc(=O)[nH]2)CCCCC1,0.6123
14,Cc1nnc(N2CCCC3(CN(Cc4cccnc4)CCO3)C2)o1.O=C(O)C(F)(F)F.O=C(O)C(F)(F)F.O=C(O)C(F)(F)F (stereo not drawn),-2.58
15,CC1CCC(N2Cc3nc(N)ncc3C2=O)CC1 (stereo not drawn),7.341
16,CC(C)c1cc(N(C)Cc2noc(C3CCCC3)n2)n2nccc2n1,67.06
17,O=C(O)C(F)(F)F.c1coc(CN2CCCn3c(nnc3Cn3cccn3)C2)c1,-27.42
18,Cc1cccc(C2CCCN2S(=O)(=O)N(C)C)n1 (stereo not drawn),-7.65
19,Cc1cc(-c2nccs2)nc(C2CCN(Cc3ccncc3)CC2)n1.Cl,-12.67
20,Cc1csc([C@@H]2C[C@H]3CN(c4ncc(F)cn4)C[C@H]3O2)n1.O=C(O)C(F)(F)F,25.07
21,COc1ccc(CN2C[C@@H](OCc3ccccn3)[C@H]3COC[C@H]32)cc1.O=C(O)C(F)(F)F.O=C(O)C(F)(F)F,-14.6
